Measured values as given in PubChem BioAssay (EPA / NIEHS).
Some structures have more than one record in an assay (separate samples or runs), and their calls can disagree. Calls of active or inactive are those of the source. Rule for the calls: active = hit-call score of the fitted dose curve at least 0.9, where 1 is the maximum; inactive = score below 0.9.

Target: Nuclear respiratory factor 1 (Homo sapiens) (UniProt Q16656)
Experiment: ATG_NRF1_CIS: Attagene CIS-FACTORIAL HepG2 Assay for human Nuclear Respiratory Factor 1 (NRF1) Orphan Gene (AID 2282987)
Settings: HepG2 NRF1 cis-element reporter, Attagene multiplex; actives raise or lower the signal
Outline: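 Cells (HepG2, transient MRTU transfection) are exposed to compound for 24 h, then RNA isolated and reporter mRNA amplified and fluorescently labelled. Fragments are separated by capillary electrophoresis; signal change is fitted bidirectionally relative to DMSO.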

Sequence of Nuclear respiratory factor 1 (Homo sapiens) (Q16656 whole entry, looked up): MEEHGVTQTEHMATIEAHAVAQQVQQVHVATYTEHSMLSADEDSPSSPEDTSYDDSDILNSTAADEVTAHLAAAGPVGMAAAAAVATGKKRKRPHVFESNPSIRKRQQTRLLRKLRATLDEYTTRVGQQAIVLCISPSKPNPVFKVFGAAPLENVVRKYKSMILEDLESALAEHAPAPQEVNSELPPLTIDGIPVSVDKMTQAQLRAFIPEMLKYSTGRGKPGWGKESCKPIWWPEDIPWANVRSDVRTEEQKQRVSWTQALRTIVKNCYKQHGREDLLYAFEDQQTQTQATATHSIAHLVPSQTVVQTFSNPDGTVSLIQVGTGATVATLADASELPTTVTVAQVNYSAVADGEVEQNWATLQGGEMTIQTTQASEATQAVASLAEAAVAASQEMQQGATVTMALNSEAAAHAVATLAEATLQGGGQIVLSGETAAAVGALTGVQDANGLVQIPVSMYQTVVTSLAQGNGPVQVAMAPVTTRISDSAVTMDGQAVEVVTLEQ

Structure (SMILES) | outcome | AC50
CCN(N=O)C(N)=O | inactive | 
CCOP(=O)(OCC)SCCSCC | inactive | 
Brc1ccc(Br)cc1 | inactive | 
C=C(C)[C@@H]1CC=C(C=O)CC1 | inactive | 
CCOc1cc(C=O)ccc1O | inactive | 
CCCCCCCCBr | inactive | 
N#Cc1ccncc1 | inactive | 
Clc1cccc(Cl)c1 | inactive | 
CN(C)c1ccc(N=O)cc1 | inactive | 
FC(F)OCC(F)(F)C(F)(F)F | inactive | 
C=CC(=O)OCC(COC(=O)C=C)(COC(=O)C=C)COC(=O)C=C | inactive | 
CC(C)[C@H](C(=O)OC(C#N)c1cccc(Oc2ccccc2)c1)c1ccc(OC(F)F)cc1 (stereo not given in full) | inactive | 
CN(N=O)C(N)=O | inactive | 
O=[N+]([O-])c1c2ccccc2cc2ccccc12 | inactive | 
CCCSP(=S)(OCC)Oc1ccc(Cl)cc1Cl (stereo not given) | inactive | 
CCOC(=O)CCN(SN(C)C(=O)Oc1cccc2c1OC(C)(C)C2)C(C)C | inactive | 
C=CC(F)(C(F)(F)F)C(F)(F)C(F)(F)F (stereo not given) | inactive | 
OCCCCO | inactive | 
N#Cc1ccccc1Cl | inactive | 
CNC(=O)N(C)c1nc2ccccc2s1 | inactive | 

Structure (SMILES) | outcome | AC50
CCOP(=S)(OCC)O/N=C(\C#N)c1ccccc1 | inactive | 
Nc1ccc(Br)cc1 | inactive | 
O=c1oc2ccccc2c(O)c1C(CC(O)c1ccc(-c2ccc(Br)cc2)cc1)c1ccccc1 (stereo not given) | inactive | 19.6 µM (active)
Cc1cc(Cl)ccc1N | inactive | 
O=C(Cl)OCCOCCOC(=O)Cl | inactive | 
CC(F)(F)CC(F)(F)F | inactive | 
O=C(O)C1(c2ccc3c(c2)OC[C@H](Cc2ccc(-c4ccccc4)cc2)[C@H]3O)CCCC1 | inactive | 
Clc1cccc(Cl)c1Cl | inactive | 
COc1ccc([N+](=O)[O-])cc1O | inactive | 
Cc1cc(C(C)(C)c2ccc(O)c(C)c2)ccc1O | inactive | 
OC[C@@H](O)[C@H]1O[C@@H]2O[C@H](C(Cl)(Cl)Cl)O[C@@H]2[C@H]1O | inactive | 
C=CCOC(F)(C(F)(F)F)C(F)(F)F | inactive | 
CC(=O)CN(CC(C)=O)N=O | inactive | 
C=CCc1ccccc1O | inactive | 
O=[N+]([O-])c1cc([As](=O)(O)O)ccc1O | inactive | 
CCOC(=O)C(SP(=S)(OC)OC)c1ccccc1 (stereo not given) | inactive | 
CCC(C)(C#N)N=NC(C)(C#N)CC (stereo not given) | inactive | 
Cc1ccc(CCl)cc1 | inactive | 
CS(=O)(=O)c1ccc(C(=O)C2C(=O)CCCC2=O)c(Cl)c1COCC(F)(F)F | inactive | 

Tested on: not listed separately
Experiment: ATG_NFI_CIS: Attagene CIS-FACTORIAL HepG2 Assay for human Nuclear Factor I (NFI) (AID 2282989)
Settings: HepG2 cis-regulatory reporter, NFI response element transcription; actives raise or lower the signal
Outline: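 Multiplexed cis-reporter system in human HepG2 cells reports native TF activity as reporter mRNA induction 24 h post-dose. Fragments labelled with 6-FAM, HpaI-digested and resolved by capillary electrophoresis; activity fitted both directions versus DMSO.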

Structure (SMILES) | outcome
CCN(N=O)C(N)=O | inactive
CCOP(=O)(OCC)SCCSCC | inactive
Brc1ccc(Br)cc1 | inactive
CCOc1cc(C=O)ccc1O | inactive
CCCCCCCCBr | inactive
N#Cc1ccncc1 | inactive
CN(C)c1ccc(N=O)cc1 | inactive
FC(F)OCC(F)(F)C(F)(F)F | inactive
C=CC(=O)OCC(COC(=O)C=C)(COC(=O)C=C)COC(=O)C=C | inactive
CN(N=O)C(N)=O | inactive
O=[N+]([O-])c1c2ccccc2cc2ccccc12 | inactive
CCCSP(=S)(OCC)Oc1ccc(Cl)cc1Cl (stereo not given) | inactive
CCOC(=O)CCN(SN(C)C(=O)Oc1cccc2c1OC(C)(C)C2)C(C)C | inactive
C=CC(F)(C(F)(F)F)C(F)(F)C(F)(F)F (stereo not given) | inactive
OCCCCO | inactive
N#Cc1ccccc1Cl | inactive
CNC(=O)N(C)c1nc2ccccc2s1 | inactive
CCOP(=S)(OCC)O/N=C(\C#N)c1ccccc1 | inactive

Structure (SMILES) | outcome
Nc1ccc(Br)cc1 | inactive
O=c1oc2ccccc2c(O)c1C(CC(O)c1ccc(-c2ccc(Br)cc2)cc1)c1ccccc1 (stereo not given) | inactive
Cc1cc(Cl)ccc1N | inactive
O=C(Cl)OCCOCCOC(=O)Cl | inactive
CC(F)(F)CC(F)(F)F | inactive
O=C(O)C1(c2ccc3c(c2)OC[C@H](Cc2ccc(-c4ccccc4)cc2)[C@H]3O)CCCC1 | inactive
Clc1cccc(Cl)c1Cl | inactive
COc1ccc([N+](=O)[O-])cc1O | inactive
Cc1cc(C(C)(C)c2ccc(O)c(C)c2)ccc1O | inactive
OC[C@@H](O)[C@H]1O[C@@H]2O[C@H](C(Cl)(Cl)Cl)O[C@@H]2[C@H]1O | inactive
C=CCOC(F)(C(F)(F)F)C(F)(F)F | inactive
CC(=O)CN(CC(C)=O)N=O | inactive
C=CCc1ccccc1O | inactive
O=[N+]([O-])c1cc([As](=O)(O)O)ccc1O | inactive
CCOC(=O)C(SP(=S)(OC)OC)c1ccccc1 (stereo not given) | inactive
CCC(C)(C#N)N=NC(C)(C#N)CC (stereo not given) | inactive
Cc1ccc(CCl)cc1 | inactive
CS(=O)(=O)c1ccc(C(=O)C2C(=O)CCCC2=O)c(Cl)c1COCC(F)(F)F | inactive

Target: Myc proto-oncogene protein (Homo sapiens) (UniProt P01106)
Sequence (P01106 whole entry, looked up): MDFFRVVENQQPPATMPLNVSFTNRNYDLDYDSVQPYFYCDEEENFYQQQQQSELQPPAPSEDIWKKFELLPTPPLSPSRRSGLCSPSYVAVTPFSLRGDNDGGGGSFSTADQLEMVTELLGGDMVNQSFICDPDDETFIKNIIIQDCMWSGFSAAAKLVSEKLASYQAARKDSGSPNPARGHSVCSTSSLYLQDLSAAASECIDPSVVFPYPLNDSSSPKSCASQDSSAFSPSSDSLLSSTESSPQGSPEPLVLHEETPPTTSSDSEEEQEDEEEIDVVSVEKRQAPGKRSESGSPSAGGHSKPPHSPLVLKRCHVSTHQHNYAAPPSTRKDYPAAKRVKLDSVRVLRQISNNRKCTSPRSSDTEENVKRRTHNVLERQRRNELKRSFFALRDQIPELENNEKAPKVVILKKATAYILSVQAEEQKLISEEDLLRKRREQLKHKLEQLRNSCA
Experiment: ATG_Myc_CIS: Attagene CIS-FACTORIAL HepG2 Assay for human Myelocytomatosis (Myc) Proto-Oncogene Transcription Factor (AID 2282990)
Settings: HepG2, Attagene cis-reporter transcription factor activity; actives raise or lower the signal
Outline: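 Cells of the HepG2 human liver line bear multiple cis-driven reporter transcription units. Reporter mRNA after 24 h exposure is reverse-transcribed, amplified, labelled and resolved by capillary electrophoresis, with gain- or loss-of-signal fitting relative to DMSO.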

Structure (SMILES) | outcome
CCN(N=O)C(N)=O | inactive
CCOP(=O)(OCC)SCCSCC | inactive
Brc1ccc(Br)cc1 | inactive
C=C(C)[C@@H]1CC=C(C=O)CC1 | inactive
CCOc1cc(C=O)ccc1O | inactive
CCCCCCCCBr | inactive
N#Cc1ccncc1 | inactive
Clc1cccc(Cl)c1 | inactive
CN(C)c1ccc(N=O)cc1 | inactive
FC(F)OCC(F)(F)C(F)(F)F | inactive
C=CC(=O)OCC(COC(=O)C=C)(COC(=O)C=C)COC(=O)C=C | inactive
CC(C)[C@H](C(=O)OC(C#N)c1cccc(Oc2ccccc2)c1)c1ccc(OC(F)F)cc1 (stereo not given in full) | inactive
CN(N=O)C(N)=O | inactive
O=[N+]([O-])c1c2ccccc2cc2ccccc12 | inactive
CCCSP(=S)(OCC)Oc1ccc(Cl)cc1Cl (stereo not given) | inactive
CCOC(=O)CCN(SN(C)C(=O)Oc1cccc2c1OC(C)(C)C2)C(C)C | inactive
C=CC(F)(C(F)(F)F)C(F)(F)C(F)(F)F (stereo not given) | inactive
OCCCCO | inactive
N#Cc1ccccc1Cl | inactive
CNC(=O)N(C)c1nc2ccccc2s1 | inactive

Structure (SMILES) | outcome
CCOP(=S)(OCC)O/N=C(\C#N)c1ccccc1 | inactive
Nc1ccc(Br)cc1 | inactive
O=c1oc2ccccc2c(O)c1C(CC(O)c1ccc(-c2ccc(Br)cc2)cc1)c1ccccc1 (stereo not given) | inactive
Cc1cc(Cl)ccc1N | inactive
O=C(Cl)OCCOCCOC(=O)Cl | inactive
CC(F)(F)CC(F)(F)F | inactive
O=C(O)C1(c2ccc3c(c2)OC[C@H](Cc2ccc(-c4ccccc4)cc2)[C@H]3O)CCCC1 | inactive
Clc1cccc(Cl)c1Cl | inactive
COc1ccc([N+](=O)[O-])cc1O | inactive
Cc1cc(C(C)(C)c2ccc(O)c(C)c2)ccc1O | inactive
OC[C@@H](O)[C@H]1O[C@@H]2O[C@H](C(Cl)(Cl)Cl)O[C@@H]2[C@H]1O | inactive
C=CCOC(F)(C(F)(F)F)C(F)(F)F | inactive
CC(=O)CN(CC(C)=O)N=O | inactive
C=CCc1ccccc1O | inactive
O=[N+]([O-])c1cc([As](=O)(O)O)ccc1O | inactive
CCOC(=O)C(SP(=S)(OC)OC)c1ccccc1 (stereo not given) | inactive
CCC(C)(C#N)N=NC(C)(C#N)CC (stereo not given) | inactive
Cc1ccc(CCl)cc1 | inactive
CS(=O)(=O)c1ccc(C(=O)C2C(=O)CCCC2=O)c(Cl)c1COCC(F)(F)F | inactive
